Laboratory results published in article PMC7862700, “An all-to-all approach to the identification of sequence-specific readers for epigenetic DNA modifications on cytosine”.

Legend:
Assay in all cases: DAPPL (digital affinity profiling via proximity ligation, sequencing); 10 mM Tris-HCl pH 7.5, 50 mM NaCl, 1 mM DTT, 4% glycerol, room temperature, 30 min; GST-TFs on glutathione beads, 16-mer random dsDNA library, 0.1% formaldehyde crosslink after washing; high values mean tight binding
FLI1 = target: T1, FLI1 (Homo sapiens, UniProt Q01543 1-452); settings: protein: recombinant; tags: N-terminal GST; dsDNA, one strand shown
T1 sequence: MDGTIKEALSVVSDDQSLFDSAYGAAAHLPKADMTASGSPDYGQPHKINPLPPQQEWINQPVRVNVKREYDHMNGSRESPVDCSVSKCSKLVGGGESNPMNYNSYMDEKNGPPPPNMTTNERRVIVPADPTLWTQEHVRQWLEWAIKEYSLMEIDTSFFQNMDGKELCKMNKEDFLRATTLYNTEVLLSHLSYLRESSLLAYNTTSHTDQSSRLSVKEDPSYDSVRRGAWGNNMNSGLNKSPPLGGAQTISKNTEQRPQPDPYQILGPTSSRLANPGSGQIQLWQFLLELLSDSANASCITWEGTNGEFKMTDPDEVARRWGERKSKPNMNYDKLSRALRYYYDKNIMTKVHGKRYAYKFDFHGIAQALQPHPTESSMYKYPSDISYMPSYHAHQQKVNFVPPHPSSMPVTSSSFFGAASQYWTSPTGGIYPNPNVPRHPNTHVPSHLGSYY
In short: (§1)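 Sequencing on an Illumina NextSeq500 followed washing, crosslinking with 0.1% formaldehyde, proximity ligation (BsaI/T4 ligase, 1 h, 37 °C) and PCR amplification of pools that had been incubated for 30 min at room temperature with 200 nmole of a random double-stranded 16-mer DNA library in Tris/NaCl/DTT/glycerol buffer. Each pool held DNA-barcoded human transcription factors, expressed in yeast as GST fusions and captured on glutathione beads, plus a tag-only sample. Binding signal is a hexamer's read frequency for a factor divided by its frequency in the tag-only sample.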

ELK1 = target: T2, ELK1 (Homo sapiens, UniProt P19419 1-428); settings: protein: recombinant; tags: N-terminal GST; dsDNA, one strand shown
T2 sequence: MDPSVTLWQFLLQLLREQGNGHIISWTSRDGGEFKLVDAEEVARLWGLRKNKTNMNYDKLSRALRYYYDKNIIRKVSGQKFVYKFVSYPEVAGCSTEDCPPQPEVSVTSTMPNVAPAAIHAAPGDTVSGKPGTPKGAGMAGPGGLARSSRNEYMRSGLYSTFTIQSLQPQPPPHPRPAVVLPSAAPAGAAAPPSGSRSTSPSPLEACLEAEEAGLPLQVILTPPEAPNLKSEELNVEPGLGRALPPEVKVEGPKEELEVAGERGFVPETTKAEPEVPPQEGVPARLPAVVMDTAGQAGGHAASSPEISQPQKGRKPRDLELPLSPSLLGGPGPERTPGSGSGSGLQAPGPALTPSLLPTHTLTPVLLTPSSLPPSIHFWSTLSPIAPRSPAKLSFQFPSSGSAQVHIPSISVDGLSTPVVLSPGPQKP
In short: as §1

GABPA = target: T3, GABPA (Homo sapiens, UniProt Q06546 1-454); settings: protein: recombinant; tags: N-terminal GST; dsDNA, one strand shown
T3 sequence: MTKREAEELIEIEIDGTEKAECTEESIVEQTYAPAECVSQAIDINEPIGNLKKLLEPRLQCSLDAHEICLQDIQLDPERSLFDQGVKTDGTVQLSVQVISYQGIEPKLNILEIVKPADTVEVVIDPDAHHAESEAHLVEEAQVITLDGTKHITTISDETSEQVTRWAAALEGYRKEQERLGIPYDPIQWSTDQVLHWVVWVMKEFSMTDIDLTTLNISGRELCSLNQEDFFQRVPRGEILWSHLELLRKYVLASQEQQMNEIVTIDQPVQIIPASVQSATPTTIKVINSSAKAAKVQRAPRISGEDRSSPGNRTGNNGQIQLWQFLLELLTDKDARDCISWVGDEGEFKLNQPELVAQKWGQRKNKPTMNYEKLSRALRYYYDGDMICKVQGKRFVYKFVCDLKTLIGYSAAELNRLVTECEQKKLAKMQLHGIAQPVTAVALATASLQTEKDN
In short: as §1

ERG = target: T4, ERG (Homo sapiens, UniProt P11308 1-479); settings: protein: recombinant; tags: N-terminal GST; dsDNA, one strand shown
T4 sequence: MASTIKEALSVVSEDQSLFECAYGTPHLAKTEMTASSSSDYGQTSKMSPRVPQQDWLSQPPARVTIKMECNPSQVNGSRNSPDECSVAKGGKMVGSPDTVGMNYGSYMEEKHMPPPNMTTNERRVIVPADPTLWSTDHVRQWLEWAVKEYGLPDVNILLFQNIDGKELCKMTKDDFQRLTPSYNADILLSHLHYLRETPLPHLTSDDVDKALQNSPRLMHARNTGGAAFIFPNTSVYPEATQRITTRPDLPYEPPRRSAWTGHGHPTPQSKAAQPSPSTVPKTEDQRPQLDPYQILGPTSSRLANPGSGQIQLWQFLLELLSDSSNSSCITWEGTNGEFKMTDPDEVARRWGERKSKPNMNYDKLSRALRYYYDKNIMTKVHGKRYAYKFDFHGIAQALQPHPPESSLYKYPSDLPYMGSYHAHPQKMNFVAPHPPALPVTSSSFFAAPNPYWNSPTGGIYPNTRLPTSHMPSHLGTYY
In short: as §1

ELF1 = ELF1 (Homo sapiens, UniProt P32519 1-619); settings: protein: recombinant; tags: N-terminal GST; dsDNA, one strand shown
In short: as §1

EHF = target: T5, EHF (Homo sapiens, UniProt Q9NZC4 1-300); settings: protein: recombinant; tags: N-terminal GST; dsDNA, one strand shown
T5 sequence: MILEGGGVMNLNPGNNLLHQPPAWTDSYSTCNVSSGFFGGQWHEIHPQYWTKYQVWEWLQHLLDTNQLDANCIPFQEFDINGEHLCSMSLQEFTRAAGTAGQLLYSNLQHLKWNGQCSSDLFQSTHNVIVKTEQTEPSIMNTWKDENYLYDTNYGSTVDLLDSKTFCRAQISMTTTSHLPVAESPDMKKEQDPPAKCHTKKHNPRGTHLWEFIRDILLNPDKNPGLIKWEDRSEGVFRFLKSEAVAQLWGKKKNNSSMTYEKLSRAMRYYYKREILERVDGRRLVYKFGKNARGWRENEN
In short: as §1

SPI1 = SPI1 (Homo sapiens, UniProt P17947 1-270); settings: protein: recombinant; tags: N-terminal GST; dsDNA, one strand shown
In short: as §1

SPIB = SPIB (Homo sapiens, UniProt Q01892 1-262); settings: protein: recombinant; tags: N-terminal GST; dsDNA, one strand shown
In short: as §1

ELK3 = target: T6, ELK3 (Homo sapiens, UniProt P41970 1-407); settings: protein: recombinant; tags: N-terminal GST; dsDNA, one strand shown
T6 sequence: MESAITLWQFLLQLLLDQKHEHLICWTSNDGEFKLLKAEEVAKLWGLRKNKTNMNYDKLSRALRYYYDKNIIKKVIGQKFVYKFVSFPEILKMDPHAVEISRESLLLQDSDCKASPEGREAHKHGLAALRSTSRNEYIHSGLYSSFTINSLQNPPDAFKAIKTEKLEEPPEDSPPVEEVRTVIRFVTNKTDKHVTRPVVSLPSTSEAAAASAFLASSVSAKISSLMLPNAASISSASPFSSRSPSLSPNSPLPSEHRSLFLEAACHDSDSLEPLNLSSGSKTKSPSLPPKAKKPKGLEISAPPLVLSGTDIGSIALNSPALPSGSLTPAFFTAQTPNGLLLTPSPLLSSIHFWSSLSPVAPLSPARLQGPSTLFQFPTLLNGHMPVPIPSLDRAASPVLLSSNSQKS
In short: as §1

FEV = target: T7, FEV (Homo sapiens, UniProt Q99581 1-238); settings: protein: recombinant; tags: N-terminal GST; dsDNA, one strand shown
T7 sequence: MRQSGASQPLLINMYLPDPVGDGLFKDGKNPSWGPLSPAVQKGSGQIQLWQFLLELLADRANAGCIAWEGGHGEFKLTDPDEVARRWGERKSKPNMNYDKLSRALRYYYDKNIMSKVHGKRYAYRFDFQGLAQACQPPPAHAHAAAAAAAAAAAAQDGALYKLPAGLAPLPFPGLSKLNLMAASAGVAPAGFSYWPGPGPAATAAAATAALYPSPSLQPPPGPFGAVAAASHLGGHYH
In short: as §1

ETV5 = ETV5 (Homo sapiens, UniProt P41161 1-510); settings: protein: recombinant; tags: N-terminal GST; dsDNA, one strand shown
In short: as §1

HSF1 = HSF1 (Homo sapiens, UniProt Q00613 1-529); settings: protein: recombinant; tags: N-terminal GST; chain copies: 3; dsDNA, one strand shown
In short: as §1

SPIC = target: T8, SPIC (Homo sapiens, UniProt Q8N5J4 1-248); settings: protein: recombinant; tags: N-terminal GST; dsDNA, one strand shown
T8 sequence: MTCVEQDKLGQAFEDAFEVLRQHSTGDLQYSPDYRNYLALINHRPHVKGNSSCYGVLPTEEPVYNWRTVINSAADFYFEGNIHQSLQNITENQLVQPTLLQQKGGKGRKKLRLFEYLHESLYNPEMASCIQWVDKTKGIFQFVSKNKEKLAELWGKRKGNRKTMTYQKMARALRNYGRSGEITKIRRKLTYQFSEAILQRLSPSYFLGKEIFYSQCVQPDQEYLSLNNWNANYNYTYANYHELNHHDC
In short: as §1

ELF4 = ELF4 (Homo sapiens, UniProt Q99607 1-663); settings: protein: recombinant; tags: N-terminal GST; dsDNA, one strand shown
In short: as §1

ELK4 = target: T9, ELK4 (Homo sapiens, UniProt P28324-2 1-405); settings: protein: recombinant; tags: N-terminal GST; dsDNA, one strand shown
T9 sequence: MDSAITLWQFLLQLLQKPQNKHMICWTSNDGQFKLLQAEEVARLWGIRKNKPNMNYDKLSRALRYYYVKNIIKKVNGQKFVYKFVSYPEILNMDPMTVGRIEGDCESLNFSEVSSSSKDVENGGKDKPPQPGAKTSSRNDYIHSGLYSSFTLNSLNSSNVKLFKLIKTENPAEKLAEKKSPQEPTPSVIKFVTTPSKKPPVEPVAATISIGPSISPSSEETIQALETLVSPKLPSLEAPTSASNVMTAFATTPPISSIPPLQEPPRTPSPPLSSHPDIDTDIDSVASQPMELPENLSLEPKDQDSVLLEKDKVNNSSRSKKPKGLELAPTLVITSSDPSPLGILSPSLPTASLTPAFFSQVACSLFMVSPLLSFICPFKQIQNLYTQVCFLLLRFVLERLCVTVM
In short: as §1

ETV2 = target: T10, ETV2 (Homo sapiens, UniProt O00321 1-342); settings: protein: recombinant; tags: N-terminal GST; dsDNA, one strand shown
T10 sequence: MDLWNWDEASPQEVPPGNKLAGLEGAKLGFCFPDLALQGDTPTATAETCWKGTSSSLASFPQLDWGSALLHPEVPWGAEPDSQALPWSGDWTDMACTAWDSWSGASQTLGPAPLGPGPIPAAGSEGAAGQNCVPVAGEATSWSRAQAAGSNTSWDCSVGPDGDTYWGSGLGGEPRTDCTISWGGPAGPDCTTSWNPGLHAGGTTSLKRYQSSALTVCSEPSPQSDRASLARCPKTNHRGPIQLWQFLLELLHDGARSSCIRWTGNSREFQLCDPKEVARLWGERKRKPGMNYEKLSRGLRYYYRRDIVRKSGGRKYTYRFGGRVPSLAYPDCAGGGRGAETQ
In short: as §1

ELF3 = target: T11, ELF3 (Homo sapiens, UniProt P78545 1-371); settings: protein: recombinant; tags: N-terminal GST; dsDNA, one strand shown
T11 sequence: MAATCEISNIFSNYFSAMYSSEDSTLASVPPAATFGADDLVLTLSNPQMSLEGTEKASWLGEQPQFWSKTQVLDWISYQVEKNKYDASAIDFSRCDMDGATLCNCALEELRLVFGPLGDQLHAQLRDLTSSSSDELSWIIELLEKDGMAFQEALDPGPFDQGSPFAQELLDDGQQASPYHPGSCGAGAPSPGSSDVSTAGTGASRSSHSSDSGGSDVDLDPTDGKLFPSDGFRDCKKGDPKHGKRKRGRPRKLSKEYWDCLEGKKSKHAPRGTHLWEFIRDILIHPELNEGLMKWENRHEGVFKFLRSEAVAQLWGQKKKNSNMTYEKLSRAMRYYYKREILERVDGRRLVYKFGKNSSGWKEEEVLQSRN
In short: as §1

CRX = CRX (Homo sapiens, UniProt O43186 1-299); settings: protein: recombinant; tags: N-terminal GST; dsDNA, one strand shown
In short: as §1

ETV1 = ETV1 (Homo sapiens, UniProt P50549 1-477); settings: protein: recombinant; tags: N-terminal GST; dsDNA, one strand shown
In short: as §1

Sequence of HSF1 (Q00613 whole entry): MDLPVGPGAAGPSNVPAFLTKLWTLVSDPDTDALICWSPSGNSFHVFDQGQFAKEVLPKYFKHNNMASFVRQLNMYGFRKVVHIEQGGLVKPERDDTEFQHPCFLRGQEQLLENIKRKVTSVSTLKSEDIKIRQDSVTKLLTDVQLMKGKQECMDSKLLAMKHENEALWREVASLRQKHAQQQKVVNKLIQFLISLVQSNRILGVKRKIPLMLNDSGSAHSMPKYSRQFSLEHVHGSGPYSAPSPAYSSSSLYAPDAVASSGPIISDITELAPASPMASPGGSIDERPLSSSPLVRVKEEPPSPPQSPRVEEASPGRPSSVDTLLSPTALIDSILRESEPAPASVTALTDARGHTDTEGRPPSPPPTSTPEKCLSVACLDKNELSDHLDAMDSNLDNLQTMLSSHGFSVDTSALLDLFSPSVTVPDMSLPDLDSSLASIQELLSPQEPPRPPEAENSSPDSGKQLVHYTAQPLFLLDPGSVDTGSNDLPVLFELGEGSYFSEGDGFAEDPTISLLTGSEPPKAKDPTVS
Sequence of ETV5 (P41161 whole entry): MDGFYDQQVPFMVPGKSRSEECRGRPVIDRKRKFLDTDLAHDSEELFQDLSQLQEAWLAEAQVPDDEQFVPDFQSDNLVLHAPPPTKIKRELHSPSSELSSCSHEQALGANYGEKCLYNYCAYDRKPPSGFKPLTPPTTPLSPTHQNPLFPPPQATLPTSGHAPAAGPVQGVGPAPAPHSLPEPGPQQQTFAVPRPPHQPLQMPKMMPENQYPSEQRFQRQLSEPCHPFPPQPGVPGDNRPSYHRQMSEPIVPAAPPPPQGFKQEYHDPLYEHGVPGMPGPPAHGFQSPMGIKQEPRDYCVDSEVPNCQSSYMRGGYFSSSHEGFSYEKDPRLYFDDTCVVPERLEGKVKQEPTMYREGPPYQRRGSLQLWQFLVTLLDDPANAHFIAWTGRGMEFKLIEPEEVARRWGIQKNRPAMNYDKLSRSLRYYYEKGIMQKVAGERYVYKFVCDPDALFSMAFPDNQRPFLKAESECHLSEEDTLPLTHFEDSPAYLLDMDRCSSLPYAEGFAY
Sequence of ELF1 (P32519 whole entry): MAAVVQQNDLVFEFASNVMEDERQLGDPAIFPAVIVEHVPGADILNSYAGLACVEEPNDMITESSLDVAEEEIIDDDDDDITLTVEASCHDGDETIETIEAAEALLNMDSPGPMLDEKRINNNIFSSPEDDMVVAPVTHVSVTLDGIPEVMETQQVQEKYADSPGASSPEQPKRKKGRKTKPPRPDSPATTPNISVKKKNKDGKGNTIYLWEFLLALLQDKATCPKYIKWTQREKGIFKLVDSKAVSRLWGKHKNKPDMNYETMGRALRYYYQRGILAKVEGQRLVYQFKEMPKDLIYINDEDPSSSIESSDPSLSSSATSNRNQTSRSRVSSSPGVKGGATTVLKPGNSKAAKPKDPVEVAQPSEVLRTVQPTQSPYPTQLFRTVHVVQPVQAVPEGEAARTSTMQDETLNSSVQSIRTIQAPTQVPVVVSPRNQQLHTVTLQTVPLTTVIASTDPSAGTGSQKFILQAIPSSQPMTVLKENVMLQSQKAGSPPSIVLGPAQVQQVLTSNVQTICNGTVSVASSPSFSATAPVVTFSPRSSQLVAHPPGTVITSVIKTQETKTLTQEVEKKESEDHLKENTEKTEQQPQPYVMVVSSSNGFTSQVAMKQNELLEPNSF
Sequence of ELF4 (Q99607 whole entry): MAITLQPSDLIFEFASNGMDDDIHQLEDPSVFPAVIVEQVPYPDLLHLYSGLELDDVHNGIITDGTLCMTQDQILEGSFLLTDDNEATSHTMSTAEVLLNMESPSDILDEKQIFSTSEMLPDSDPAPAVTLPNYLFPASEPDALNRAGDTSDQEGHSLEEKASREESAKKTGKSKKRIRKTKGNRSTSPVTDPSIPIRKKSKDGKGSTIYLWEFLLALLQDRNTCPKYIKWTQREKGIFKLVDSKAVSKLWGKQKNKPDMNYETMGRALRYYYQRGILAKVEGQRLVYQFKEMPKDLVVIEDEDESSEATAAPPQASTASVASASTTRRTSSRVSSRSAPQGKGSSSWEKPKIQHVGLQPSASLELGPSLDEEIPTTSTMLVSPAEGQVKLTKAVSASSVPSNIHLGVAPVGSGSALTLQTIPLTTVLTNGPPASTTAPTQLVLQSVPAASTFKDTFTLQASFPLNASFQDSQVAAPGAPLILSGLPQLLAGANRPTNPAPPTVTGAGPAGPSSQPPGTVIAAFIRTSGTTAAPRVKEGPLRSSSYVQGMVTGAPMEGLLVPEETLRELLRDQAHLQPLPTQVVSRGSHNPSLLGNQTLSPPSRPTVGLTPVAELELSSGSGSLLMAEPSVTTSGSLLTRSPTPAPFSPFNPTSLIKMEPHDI
Sequence of SPIB (Q01892 whole entry): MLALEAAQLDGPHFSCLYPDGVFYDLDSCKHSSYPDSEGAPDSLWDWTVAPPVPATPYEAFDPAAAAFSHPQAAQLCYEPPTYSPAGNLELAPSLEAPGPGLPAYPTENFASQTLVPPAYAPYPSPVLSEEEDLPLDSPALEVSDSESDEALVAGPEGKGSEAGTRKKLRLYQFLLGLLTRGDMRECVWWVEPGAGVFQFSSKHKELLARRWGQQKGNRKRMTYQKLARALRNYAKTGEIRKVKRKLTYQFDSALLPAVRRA
Sequence of CRX (O43186 whole entry): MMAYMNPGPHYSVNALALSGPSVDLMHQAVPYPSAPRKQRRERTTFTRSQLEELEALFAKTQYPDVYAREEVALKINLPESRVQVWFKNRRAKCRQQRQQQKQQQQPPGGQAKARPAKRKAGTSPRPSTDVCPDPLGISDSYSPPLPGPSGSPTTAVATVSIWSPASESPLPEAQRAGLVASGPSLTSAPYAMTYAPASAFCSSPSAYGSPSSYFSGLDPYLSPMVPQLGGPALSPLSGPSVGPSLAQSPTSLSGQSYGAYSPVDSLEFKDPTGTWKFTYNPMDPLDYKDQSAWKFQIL
Sequence of ETV1 (P50549 whole entry): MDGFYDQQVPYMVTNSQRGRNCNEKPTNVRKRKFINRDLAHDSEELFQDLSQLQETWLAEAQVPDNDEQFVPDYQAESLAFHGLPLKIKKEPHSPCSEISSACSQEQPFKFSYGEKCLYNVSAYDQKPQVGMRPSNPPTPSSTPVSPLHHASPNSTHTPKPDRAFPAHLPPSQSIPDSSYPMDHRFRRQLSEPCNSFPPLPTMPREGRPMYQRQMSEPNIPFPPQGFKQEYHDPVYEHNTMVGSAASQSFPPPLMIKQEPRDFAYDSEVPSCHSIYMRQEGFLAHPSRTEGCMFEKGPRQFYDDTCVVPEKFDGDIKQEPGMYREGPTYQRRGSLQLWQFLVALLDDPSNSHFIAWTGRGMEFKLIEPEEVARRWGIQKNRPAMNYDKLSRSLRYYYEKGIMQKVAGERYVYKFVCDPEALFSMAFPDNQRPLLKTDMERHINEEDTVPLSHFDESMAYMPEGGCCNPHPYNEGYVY

Question: Which binding signal (FLI1) does the source give for AACAAA here?
Answer: 1.18 fold enrichment (6-mer frequency, TF over GST control)

Question: What about the binding signal (ELK1) of the same sequence?
Answer: 1.16 fold enrichment (6-mer frequency, TF over GST control)

Question: And the binding signal (GABPA)?
Answer: 1.1 fold enrichment (6-mer frequency, TF over GST control)

Question: And the binding signal (ERG)?
Answer: 1.18 fold enrichment (6-mer frequency, TF over GST control)

Question: What about the binding signal (ELF1) of the same sequence?
Answer: 1.14 fold enrichment (6-mer frequency, TF over GST control)

Question: What about the binding signal (EHF) of the same sequence?
Answer: 1.17 fold enrichment (6-mer frequency, TF over GST control)

Question: What about the binding signal (SPI1) of the same sequence?
Answer: 1.16 fold enrichment (6-mer frequency, TF over GST control)

Question: What about the binding signal (SPIB) of the same sequence?
Answer: 1.15 fold enrichment (6-mer frequency, TF over GST control)

Question: What about the binding signal (ELK3) of the same sequence?
Answer: 1.27 fold enrichment (6-mer frequency, TF over GST control)

Question: What about the binding signal (FEV) of the same sequence?
Answer: 1.2 fold enrichment (6-mer frequency, TF over GST control)

Question: What about the binding signal (ETV5) of the same sequence?
Answer: 1.11 fold enrichment (6-mer frequency, TF over GST control)

Question: And the binding signal (HSF1)?
Answer: 1.18 fold enrichment (6-mer frequency, TF over GST control)

Question: What about the binding signal (SPIC) of the same sequence?
Answer: 1.14 fold enrichment (6-mer frequency, TF over GST control)

Question: And the binding signal (ELF4)?
Answer: 1.16 fold enrichment (6-mer frequency, TF over GST control)

Question: And the binding signal (ELK4)?
Answer: 1.17 fold enrichment (6-mer frequency, TF over GST control)

Question: And the binding signal (ETV2)?
Answer: 1.26 fold enrichment (6-mer frequency, TF over GST control)

Question: What about the binding signal (ELF3) of the same sequence?
Answer: 1.21 fold enrichment (6-mer frequency, TF over GST control)

Question: What about the binding signal (CRX) of the same sequence?
Answer: 1.14 fold enrichment (6-mer frequency, TF over GST control)

Question: And the binding signal (ETV1)?
Answer: 1.19 fold enrichment (6-mer frequency, TF over GST control)
